# Compound activity as filed in PubChem.
# Rev-erbA mod = modulators of Rev-erb alpha DNA binding, primary screen, biochemical, FITC-DNA, fluorescence polarization, uHTS. activity, % at 10 µM. Nuclear receptor subfamily 1 group D member 1 (Homo sapiens), P20393. 370,000 tested, 0.79% active. Rev-erbα–FITC-DNA binding, 90 min;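 active = activity above about 14%, limit read from the data; passing the limit was not always enough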;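 note: 0% = DMSO wells with 35 nM protein and 100% = DMSO wells with 750 nM protein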
# PG9 Ab binder = binders of HIV-1 gp120 antibody PG9, primary screen, biochemical, TR-FRET; HIV-1 gp120 / PG9 antibody interaction; TR-FRET gp120-PG9 antibody binding; inhibition, % at 6.7 µM; 360,000 tested, 0.43% active; AID 624416, 2012; in the data active = inhibition above about 8.5%
# V-ATPase pHluor = regulators of yeast V-ATPase proton pumping, primary screen, pHLuorin cytosolic pH fluorescence | S. cerevisiae | AID 504577, 2011 | 350,000 tested, 0.37% active | response, % at 10 µM; in the data active = response mostly above about 7.3%, no sharp cut-off; inactive = mostly below about 5.4%; note: actives read high
# NPR1 activator = GC-A stimulated cGMP production enhancers – HEK293 GC-A cells, cGMP TR-FRET, EC30 ANP, primary screen; Atrial natriuretic peptide receptor 1 (Homo sapiens), P16066; 0% at EC30 ANP, 100% saturating ANP; activation, % at 10 µM; 370,000 tested, 0.14% active; AID 1671463, 2021; in the data active = activation above about 40%
# NPR2 activator = human GC-B receptor activators, primary screen, HEK293 GC-B cells, cGMP TR-FRET, EC30 CNP; 0% at EC30 CNP, 100% saturating CNP; activation, % at 10 µM; 370,000 tested, 0.11% active;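 active = activation at 10 µM reaching about 35% in either raw or pattern-adjusted values, limit read from the data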
# NR1D1 mod conf = modulators of Rev-erb alpha DNA binding, confirmation, biochemical, FITC-DNA, fluorescence polarization, single point. shares compounds with Rev-erbA mod. 90 min. activation, % at 25 µM. 3,000 tested, 61% active;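 active = activation at or above a set limit, or at least 3 SD above the negative control mean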;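 note: 0% = 35 nM protein with DMSO and 100% = 750 nM protein high control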
# RORg DNA counter = modulation of RORgamma DNA binding, dose response, counter-screen for Rev-erb alpha modulator project, biochemical, fluorescence polarization, FITC-DNA. shares compounds with Rev-erbA mod. purified RORgamma protein-FITC-DNA binding. IC50, µM. 910 tested, 8% active. AID 1259320, 2017;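 active = Compounds whose fitted half-maximal concentration for disrupting protein-DNA binding is below 10 micromolar; the record names Rev-erb in its text, so the target is in doubt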
# The depositor's hits bear a star; i = inactive; x = not tested or not shown. Shown are actives, neighbours in structure and some others; about 1.6% of the full set was active somewhere.
SMILES,Rev-erbA mod,PG9 Ab binder,V-ATPase pHluor,NPR1 activator,NPR2 activator,NR1D1 mod conf,others
COc1ccc(-c2cc(C(F)(F)F)n3ncc(C(=O)NCC4CCCO4)c3n2)cc1 (stereo unspecified),47*,-1,-50,15,15,22*,
Clc1nc(Oc2ccccc2)nc(-c2cn(-c3ccccc3)c3ccccc23)n1,-11,-3,1,-3,-4,x,
COC(=O)[C@@H]1C[C@@]2(c3ccccc3)c3ccccc3N(S(=O)(=O)c3ccccc3)[C@H]2N1C(=O)CNC1CCCCC1,2,x,x,-24,-10,x,
Cn1cc(C(=O)NC2CCCCCC2)c(=O)c2cc(S(=O)(=O)N3CCCC3)ccc21,32*,3,0,4,2,18*,
CN(CC(=O)Nc1ccc(Cl)cc1)S(=O)(=O)c1ccc2c(c1)n(C)c(=O)c(=O)n2C,63*,0,-1,8,0,43*,RORg DNA counter=>40
Cc1nc(SCC(=O)O)c2oc3ccccc3c2n1,4,0,-1,-2,2,x,
COc1ccc(NC(=O)CSc2nc(-c3ccc(C)cc3)cc(C(F)(F)F)c2C#N)cc1,24*,1,0,10,-6,41*,RORg DNA counter=1.5*
N/C(=N\OC(=O)Cc1ccccc1)c1cccc(Br)c1,-2,1,-2,8,4,x,
C[C@@H]1[C@H](O)[C@@H](C)/C=C/C=C/C=C/C=C/C=C/C=C/C=C/[C@H](OC2O[C@H](C)[C@@H](O)[C@H](N)[C@@H]2O)C[C@@H]2O[C@](O)(C[C@@H](O)C[C@@H](O)[C@H](O)CC[C@@H](O)C[C@@H](O)CC(=O)O[C@H]1C)C[C@H](O)[C@H]2C(=O)O (stereo partly specified),-2,x,x,3,-9,x,
COc1ccc(-c2cc(C(F)(F)F)c(C#N)c(SCC(=O)Nc3nc(C)co3)n2)cc1,47*,x,-2,2,-1,43*,RORg DNA counter=>40
COc1ccc(S[C@]2(C(=O)N(C)C)CC(=O)N(c3ccccc3)[C@@H]2c2ccc(OC)cc2)cc1,6,x,x,-11,-14,x,
CCOc1ccc2nc(SCC#N)c(C#N)cc2c1,39*,-6,-3,2,-4,24*,
Cc1cccc(-n2c(-c3ccc(Br)o3)n[nH]c2=S)c1,-4,3,0,1,-4,x,
COCCN1C(=O)/C(=C/c2ccc(N3CCCC3)cc2C)SC1=S,25*,1,-1,-2,-4,39*,RORg DNA counter=>40
COc1ccc(CNC(=O)c2cc3cc(OC)ccc3oc2=O)cc1,1,-1,-3,-1,0,x,
O=C(CCC(=O)N1CCN(c2ccccc2F)CC1)c1ccc(F)cc1,1,2,1,2,3,x,
O=C(CCCC(=O)OCC(=O)c1cccs1)Nc1ccc(Oc2ccccc2)cc1,68*,0,3,13,-1,48*,RORg DNA counter=>40
COC(=O)c1ccccc1NC(=O)c1cc2ncc(Br)cn2n1,23*,0,-2,-1,-7,2,
CCOc1cccc(NC(=O)/C(C#N)=C\c2cn(CC(=O)O)c3ccccc23)c1,4,-1,-1,-7,0,x,
COc1c(O)cccc1[C@@H](O)C1CCN(CCc2ccc(F)cc2)CC1,19*,1,22,0,-6,6,
CCSc1nnc(-c2ccc(Cl)cc2)c2ccccc12,239*,1,-1,-6,-3,289*,RORg DNA counter=>40
CN(C)/C=N/c1ncc(C(=O)c2ccc(-c3ccccc3)cc2)s1,17*,2,7,15,-6,10,
COc1ccccc1CNc1nc2cc(-c3sccc3C)sc2c(=O)n1C,29*,1,x,-6,-7,20*,
O=C(Nc1ccc2oc(-c3ccccc3F)nc2c1)c1ccc2c(c1)OCCO2,15*,-1,1,10,4,12,
